Assay outcomes (PubChem BioAssay)
PAFAH2 FP inh – inhibitors of human PAFAH2. inhibition, % at 3.39 µM. recombinant PAFAH2, FP-rhodamine activity probe, fluorescence polarization. AID 492956. Q99487. actives 0.99% (n = 340,000);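 active = inhibition above the mean over all tested compounds plus 3 SD, cut at about 30% in these data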;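 note: inhibitors block probe labeling of enzyme so polarization drops; 0% = enzyme with DMSO and 100% = wells lacking PAFAH2 protein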
PAFAH1B2 FP inh – PAFAH1B2 (human) inhibition | P68402 | recombinant PAFAH1B2, FP-rhodamine activity probe, fluorescence polarization | inhibition, % at 3.39 µM | actives 1.2% (n = 340,000) | AID 492953;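 active = inhibition above the mean of all tested compounds plus 3 SD, cut at about 24% in these data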;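 note: 0% = enzyme with DMSO and 100% = wells lacking PAFAH1B2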
Target sequence (P68402 whole entry, looked up): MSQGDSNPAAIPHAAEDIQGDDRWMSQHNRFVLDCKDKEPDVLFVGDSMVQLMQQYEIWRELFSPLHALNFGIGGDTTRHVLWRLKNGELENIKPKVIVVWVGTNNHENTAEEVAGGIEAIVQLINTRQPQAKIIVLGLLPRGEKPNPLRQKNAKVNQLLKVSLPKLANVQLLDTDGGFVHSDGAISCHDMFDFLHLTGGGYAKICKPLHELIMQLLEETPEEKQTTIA
PAFAH1B3 inh – inhibitors of human PAFAH1B3 | Q15102 | recombinant PAFAH1B3, FP-rhodamine probe, fluorescence polarization | inhibition, % at 3.39 µM | actives 0.28% (n = 340,000);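 active = inhibition above the screen-wide average of all tested compounds plus 3 SD, cut at about 25% in these data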;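 note: 0% = enzyme with DMSO only and 100% = wells lacking PAFAH1B3 protein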
Target sequence (Q15102 whole entry, looked up): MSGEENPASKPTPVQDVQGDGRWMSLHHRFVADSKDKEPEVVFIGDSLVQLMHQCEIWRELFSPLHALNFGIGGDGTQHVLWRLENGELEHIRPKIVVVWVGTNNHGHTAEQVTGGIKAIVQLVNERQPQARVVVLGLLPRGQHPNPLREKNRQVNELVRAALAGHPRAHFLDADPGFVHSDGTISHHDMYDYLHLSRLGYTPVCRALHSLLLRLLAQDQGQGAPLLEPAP
PME-1 inh – PME-1 (human) inhibition. inhibition, % at 5.9 µM. Q9Y570. actives 0.53% (n = 320,000). recombinant PME-1, FP-Rh probe fluorescence polarization;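 active = inhibition above the campaign mean of all compounds plus 3 SD, cut at about 26% in these data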;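 note: competitive labeling of PME-1 active site by serine hydrolase directed probe; 0% = PME-1 with DMSO and 100% = wells lacking PME-1 enzyme; inhibitors block probe labeling so polarization falls and inhibition rises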
Fam108B counter – Fam108B inhibition, counter-screen for RBBP9 inhibitors; AID 1947; inhibition, % at 9.51 µM; recombinant Fam108B, FP-Rh probe fluorescence polarization; actives 0.33% (n = 300,000);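 active = inhibition above the screen mean inhibition plus 3 SD, computed separately per campaign, cut at about 18% in these data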;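 note: inhibitors lower polarization as less probe binds the enzyme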
pPAFAH FP inh – inhibitors of human plasma PAF acetylhydrolase (pPAFAH); recombinant pPAFAH, FP-rhodamine probe fluorescence polarization; inhibition, % at 3.39 µM; Q13093; actives 1.5% (n = 330,000);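 active = inhibition above the mean inhibition across the screen plus 3 SD, cut at about 25% in these data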;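 note: inhibitors block binding of the rhodamine activity-based probe so polarization drops; 0% = enzyme with DMSO and 100% = wells lacking pPAFAH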
pPAFAH confirm – pPAFAH (human) inhibition, confirmed; shares compounds with pPAFAH FP inh; recombinant pPAFAH, FP-Rh probe fluorescence polarization; inhibition, % at 3.39 µM; actives 72% (n = 2,300); AID 463230;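 active = mean inhibition of the triplicate above the hit cutoff set for the earlier primary screen, cut at about 25% in these data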;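 note: 0% = enzyme with DMSO and 100% = wells lacking pPAFAH enzyme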
An asterisk follows results filed as active; . = no result shown. An excerpt weighted towards active compounds, which were near 2.8% of everything screened.

SMILES | PAFAH2 FP inh | PAFAH1B2 FP inh | PAFAH1B3 inh | PME-1 inh | Fam108B counter | pPAFAH FP inh | pPAFAH confirm
N#C/C(=C/c1cn[nH]c1-c1cccc(Br)c1)C(=O)O | 6.0 | 4.6 | 5.5 | -8.5 | -1.9 | -1.9 | .
CCc1ccccc1OCC(=O)Nc1cc(S(=O)(=O)N(CC)CC)ccc1N1CCOCC1 | -11.0 | -0.9 | -0.8 | 12.3 | . | 49.3* | 10.4
Cc1cnn(Cc2cccnc2)c1N | 0.5 | 5.7 | 8.9 | -5.8 | 2.3 | 1.6 | .
CCC/C(C)=N/NC(=O)c1ccccc1O | 1.4 | 2.9 | -1.8 | -9.6 | -3.4 | -5.2 | .
O=C(N/N=C/C(Br)=C/c1ccccc1)c1cnccn1 | 7.4 | 3.5 | -1.1 | 3.9 | -0.8 | 3.0 | .
O=C(COC(=O)c1ccccc1)Nc1ncc([N+](=O)[O-])s1 | 56.7* | 18.4 | 25.9* | . | . | 56.4* | 37.9*
COc1cccc(OC(=O)c2ccccc2)c1OC(=O)c1ccccc1 | 2.1 | 6.8 | 6.5 | . | . | . | .
O=C(O)CN1C(=O)/C(=C\c2cc(Br)ccc2OCc2ccc(Cl)cc2Cl)SC1=S | 33.1* | 18.4 | -1.2 | 3.1 | -9.3 | 52.2* | 66.9*
CCOc1ccccc1NC(=O)CCNS(=O)(=O)c1cccc2nonc12 | -3.9 | 2.3 | 1.3 | 1.2 | 2.1 | 3.5 | .
Cc1cc(SCC(=O)c2ccc(O)c(O)c2)nc2ccccc12 | 30.8* | 2.4 | 13.2 | 3.6 | -6.9 | 41.6* | 94.5*
CCC(C)(C)C1CCC2(CC1)NC(=O)N(CC(=O)N(C)Cc1ccc3c(c1)OCCO3)C2=O (configuration not stated) | -0.2 | 21.7 | 6.9 | 2.8 | . | -1.1 | .
C=CC[n+]1c(-c2ccc(Cl)cc2Cl)csc1Nc1c(C)n(C)n(-c2ccccc2)c1=O | 0.7 | 16.5 | 4.5 | 1.7 | 5.0 | 9.6 | .
O=C(CCCc1c[nH]c2ccccc12)NCCc1c[nH]c2ccccc12 | 11.5 | 0.9 | -1.1 | 0.2 | -0.1 | 7.4 | .
O=C(NCCc1ccc2c(c1)OCCO2)c1cccc(S(=O)(=O)N2CCCC2)c1 | 6.6 | -0.3 | 9.0 | 5.9 | . | 35.9* | -5.9
Nc1ncnc2oc(-c3ccco3)c(-c3ccco3)c12 | 49.6* | 21.2 | 37.1* | 3.3 | 16.0 | 42.2* | 9.4
Nc1ccc2cccc(O)c2c1 | 3.7 | 2.5 | 19.1 | . | . | . | .
O=C(CSc1nnc(SCc2ccccc2)s1)N/N=C/C=C/c1ccco1 | 23.2 | -4.0 | 5.0 | 4.3 | 8.5 | 44.2* | 40.2*
COc1ccc(N2CCC(CNC(=O)Nc3ccc(Cl)cc3)C2)cc1 (configuration not stated) | -4.9 | 0.3 | 6.1 | 11.2 | 0.8 | 35.5* | 4.9
O=[N+]([O-])c1ccccc1NC(=S)N/N=C/c1ccc(O)c(O)c1 | 49.0* | 5.3 | 23.7 | 27.5* | 12.4 | 59.2* | 63.8*
O=C(c1ccc(NS(=O)(=O)c2ccc(Cl)c(Cl)c2)cc1)N1CCOCC1 | 3.3 | 2.6 | 1.1 | . | . | . | .
Nc1ccc2c(c1)-c1ccccc1S(=O)(=O)N2 | 23.3 | 5.2 | 20.5 | -3.4 | 3.1 | 65.2* | 7.8
COc1ccc(CCNC(=O)c2cc3cc(F)ccc3nc2C)cc1OC | 2.8 | 3.4 | -7.8 | -1.9 | -4.5 | 2.5 | .
CNC(=O)COc1coc(CN2CCN(c3ccccc3OC)CC2)cc1=O | 3.2 | -4.0 | -2.9 | 0.5 | 3.6 | 3.5 | .
COc1cc2cc(C(=O)N/N=C/c3ccc(F)cc3)[nH]c2cc1OC | 3.6 | 6.3 | 6.8 | -13.5 | 5.8 | 12.2 | .
Nc1scc2c(C(=O)N/N=C/c3ccc(Cl)cc3)nn(-c3ccccc3)c(=O)c12 | 4.0 | 2.7 | 9.8 | 21.0 | 14.8 | 35.1* | 11.2
SMILES | PAFAH2 FP inh | PAFAH1B2 FP inh | PAFAH1B3 inh | PME-1 inh | Fam108B counter | pPAFAH FP inh | pPAFAH confirm
O=C1c2ccc(Cl)cc2S(=O)(=O)c2cccc(C(=O)N3CCN(c4ccc(Cl)cn4)CC3)c21 | 0.0 | 3.6 | 1.6 | 7.6 | . | 8.0 | .
CC(=O)Nc1ccccc1Nc1nc(NCCO)nc(N2CCCC2)n1 | 7.7 | 7.5 | 0.4 | 1.3 | 4.5 | 0.4 | .
COc1ccc(OC)c(CN2CCCC(C(=O)c3ccccc3SC)C2)c1 (configuration not stated) | 0.6 | 0.9 | 3.5 | -0.4 | 5.7 | 57.7* | 5.2
CN1C(C)(C)CC(=NOC(=O)c2ccccc2)CC1(C)C | 3.3 | 1.4 | 0.8 | -1.0 | -1.9 | -2.9 | .
CCN(CC)CCN1C(=O)C(=O)/C(=C(/O)c2ccc(S(=O)(=O)N3CCOCC3)cc2)C1c1ccc(Cl)cc1 (configuration not stated) | -8.1 | -0.1 | 12.3 | -2.5 | 0.3 | 1.5 | .
Cc1ccc(NC(=O)O/N=C/c2ccc(F)cc2)cc1 | 5.0 | 10.3 | 9.6 | 2.9 | 4.2 | -1.7 | .
Cc1ccc(NS(=O)(=O)c2cccc(C(=O)NCC3(N(C)C)CCCCC3)c2)cc1 | 5.8 | 8.3 | 10.6 | 6.8 | -3.6 | 60.0* | 53.4*
CC(CCC(=O)NN)C1CCC2C3CCC4CC(O)CCC4(C)C3CCC12C (configuration not stated) | 4.8 | -0.6 | -4.8 | . | . | . | .
CCN(C(=O)CSc1nc2ccc(Cl)cc2[nH]1)C1CCS(=O)(=O)C1 (configuration not stated) | -5.2 | -0.3 | 3.0 | . | . | 5.8 | .
O=C(Nc1ccccc1Cl)NC1CCCCCCC1 | 0.5 | 8.7 | 7.3 | . | . | . | .
O=C(c1cnc(Cl)c(Cl)c1)N1CCN(S(=O)(=O)c2ccc3ccccc3c2)CC1 | 5.9 | 2.9 | -4.6 | . | . | . | .
CC1=CC2=NC(=O)CC(C)(C(=O)N(CC(=O)NC3CCCC3)Cc3ccccc3)N2C=C1 (configuration not stated) | -1.1 | 4.0 | 5.3 | 0.7 | -1.3 | 3.5 | .
O=C(Nc1cccc(S(=O)(=O)Nc2ccc(Cl)cc2)c1)c1ccc(Cl)nc1 | -16.5 | -0.6 | -14.7 | -9.9 | -12.9 | 40.5* | 34.4*
COc1ccc(-c2csc(NC(=O)c3ccccc3NS(=O)(=O)c3ccc(F)c(F)c3)n2)cc1 | 19.8 | 12.4 | 12.5 | 31.2* | 17.9 | 50.0* | 38.9*
C/C(=N\NC(=O)c1cc2ccccc2cc1O)c1cc2ccccc2o1 | 10.6 | 9.3 | 7.6 | -21.0 | 13.0 | 41.4* | 34.0*
COCc1ccc(-c2c(-c3cccc(OC)c3)sc3ccc(OC)cc23)cc1 | -1.9 | -0.5 | -2.1 | -4.9 | . | 4.8 | .
O=C(CSc1nnc(SCc2ccc(Cl)cc2)s1)N/N=C/c1c[nH]c2ccccc12 | 23.8 | 5.1 | 4.3 | -2.6 | 3.5 | 40.7* | 34.5*
CCc1ccc(NC(=O)C(C)OC(=O)c2cc(=O)[nH]c3ccc(S(=O)(=O)Nc4ccc(F)cc4)cc23)cc1 (configuration not stated) | -32.7 | -14.4 | -23.0 | -22.6 | -27.5 | 73.2* | 55.8*
C/C(=N\NC(=O)c1cc2ccccc2cc1O)c1ccccn1 | 0.8 | 4.8 | 8.7 | 18.6 | 3.7 | 47.6* | -2.3
